About 680 (0.49%) of roughly 140,000 compounds were called active. Cut-off read from the data, not from the text of the source: active = activation above about 5% (passing the limit was not always enough); inactive = the rest. The entries come from a sample that favours actives as a whole.

The target in this test is Galanin receptor type 2 (Homo sapiens) (UniProt O43603). Nature of the test: human galanin receptor 2 activators – cell-based, primary screen (AID 803).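 Note: 0% = vehicle buffer wells and 100% = reference agonist at full effect.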 Particulars: GALR2-expressing cells, agonist activation read-out; at 5.6 µM; hits give high values.
Sequence of Galanin receptor type 2 (Homo sapiens) (O43603 whole entry, looked up): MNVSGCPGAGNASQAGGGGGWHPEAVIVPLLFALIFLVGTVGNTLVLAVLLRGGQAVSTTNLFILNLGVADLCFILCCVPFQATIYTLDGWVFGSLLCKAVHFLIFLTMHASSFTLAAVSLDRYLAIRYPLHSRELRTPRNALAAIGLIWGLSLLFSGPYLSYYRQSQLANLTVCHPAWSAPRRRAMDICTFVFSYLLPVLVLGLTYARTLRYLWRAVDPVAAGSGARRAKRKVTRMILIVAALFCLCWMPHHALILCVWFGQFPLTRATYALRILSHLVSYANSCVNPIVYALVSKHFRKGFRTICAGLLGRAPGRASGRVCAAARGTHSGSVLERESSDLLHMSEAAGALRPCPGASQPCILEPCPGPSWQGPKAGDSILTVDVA
Consider `C=CCn1c(Oc2ccc(C(=O)OC)cc2)nc2c1c(=O)n(C)c(=O)n2C`, for which the activation was 16.4% (active). For `CCO/N=C(/C)c1c(O)cc(-c2ccccc2)n(-c2ccccc2)c1=O` the value was 0.26% (inactive); for `Cc1cccc(OCC(O)Cn2c(=N)n(CCN3CCOCC3)c3ccccc32)c1` (configuration not stated), -1.56% (inactive); for `N#Cc1c(C(F)(F)F)cc(-c2ccccc2)nc1SCC(=O)N1CCOCC1`, -2.74% (inactive).

For `C=C(C)c1cccc(C(C)(C)NC(=O)NC2CCCC2)c1`, the activation is -1.16% (inactive). For `O=[N+]([O-])c1ccccc1SNc1ccccn1` the value was 10.3% (active); for `O=C(/C=C/c1ccc(Cl)cc1)N1CCN(c2ccccc2[N+](=O)[O-])CC1`, -1.19% (inactive). Next, `CCc1cc(C(=O)OC)c(NC(=O)CC2Sc3ccc(C(F)(F)F)cc3NC2=O)s1` (configuration not stated): 1.46% (inactive).

Consider `CCCNC(=O)c1c(N)n(-c2ccc(S(N)(=O)=O)cc2)c2nc3ccccc3nc12`, for which the activation was 35.1% (active). Next, `O=C(CSc1ncnc2scc(-c3ccccc3)c12)NCc1ccc2c(c1)OCO2`: -1.28% (inactive). Next, `CCC(=O)Nc1c(S(=O)(=O)c2ccccc2)c2nc3ccccc3nc2n1Cc1ccccc1`: 2.15% (inactive); `CC(C)(C)SCCNC(=O)c1cccc([N+](=O)[O-])c1`: -0.73% (inactive).

Consider `O=C(NCC1CCCO1)/C(=C/c1ccc(Cl)cc1)NC(=O)c1ccccc1` (configuration not stated), for which the activation is -1.2% (inactive). For `OC(COc1cccc2ccccc12)CN1CCN(c2ccccn2)CC1` (configuration not stated) the value was 14.5% (active). For `COc1ccc(-c2cc3ccc(OCc4nn[nH]n4)cc3oc2=O)cc1` the value was 0.01% (inactive); for `O=C1CC(NNc2ccccc2)C(=O)N1c1cccc(Cl)c1` (configuration not stated), -2.24% (inactive); for `Fc1ccc(N2N=C(c3cccs3)CC2c2ccco2)c(F)c1` (configuration not stated), 10.4% (inactive). For `Cc1cnc(NC(=O)CSc2nnc(-c3ccc(Cl)cc3Cl)n2N)s1` the value was -1.9% (inactive); for `O=C(NCCc1ccccc1)/C(=C\c1ccc([N+](=O)[O-])cc1)NC(=O)c1ccccc1`, -1.62% (inactive); for `COc1ccc2nc(Nc3nc4ccc(NC(C)=O)cc4s3)sc2c1`, 2.62% (inactive).

Turning to `COc1ccc(Nc2nc(N)nc(CSC(=S)N3CCC(C)CC3)n2)cc1`, the activation was 0.01% (inactive). Next, `O=C(COC(=O)CCCNC(=O)c1ccc(Cl)cc1)Nc1cc(Cl)ccc1Cl`: -0.66% (inactive). Turning to `COc1ccc(/C(N)=N/OC(=O)CCCc2ccccc2)cc1`, the activation is -0.21% (inactive). Next, `CCOC(=O)Cc1csc(NC(=O)Nc2ccccc2)n1`: -2.31% (inactive); `CC1Cc2ccccc2N1C(=O)CSc1nnc(-c2ccc(S(=O)(=O)N3CCCC3)cc2)n1C` (configuration not stated): -1.17% (inactive). Next, `COc1ccc(C(C[N+](=O)[O-])n2nc(C)cc2C)cc1` (configuration not stated): 5.52% (active); `O=C1c2cccc3cccc(c23)N1CN1CCN(c2ccccn2)CC1`: -1.31% (inactive). `CCOc1ccc2nc(Nc3nc4ccc(NC(C)=O)cc4s3)sc2c1`: the activation is 35.2% (active). Take `O=C(COC(=O)Cn1cnc2ccccc2c1=O)NCC12CC3CC(CC(C3)C1)C2`: the activation was -1.72% (inactive). For `CCOc1ccc(NC(=O)COc2ccc(C(=O)NC3CCCc4ccccc43)cc2OC)cc1` (configuration not stated) the value was -0.21% (inactive); for `COc1ccc(C2CC(c3cccs3)=NN2C(=O)COC(=O)c2cc3ccccc3cc2O)cc1OC` (configuration not stated), 0.22% (inactive); for `Cc1cc[n+](-c2[nH]c(=O)sc2/C=N/NC(=O)c2ccccc2[O-])cc1C`, 1.06% (inactive). Take `O=C1N/C(=C/c2cccn2-c2ccccc2)C(=O)N1c1cccc(Cl)c1`: the activation is 6.96% (active). On to `C=CCOc1nc2c(c(=O)n(C)c(=O)n2C)n1Cc1ccc(Cl)cc1Cl`, for which the activation was 1.61% (inactive). Next, `Cc1cccn2c(=O)c3cc(C#N)c(=O)n(CCCN4CCOCC4)c3nc12`: 2.81% (inactive); `CCC1C(=O)c2ccccc2N(C)C1=O` (configuration not stated): -2.42% (inactive); `CC(=O)CCC(=O)c1ccc2ccccc2c1`: -2.23% (inactive). In the case of `COC(=O)c1ccc(NC(=O)C(C)N2C(=O)c3ccccc3C2=O)cc1` (configuration not stated), the activation was 8.37% (active). For `CCOc1ccccc1NC(=O)c1cccnc1`, the activation is 0.49% (inactive). Next, `Cc1cc2c(C)nc(N/N=C/c3ccccc3)nc2o1`: 0.45% (inactive); `CN(C(=O)CSc1nnc(-c2n[nH]c3ccccc23)o1)c1ccccc1`: 0.05% (inactive); `O=C(NC(=S)Nc1ccc(NC(=O)c2cccs2)cc1)c1ccc([N+](=O)[O-])cc1`: 13.8% (active). For `CCCCNS(=O)(=O)c1ccc2nc(SCC(=O)Nc3cc(C)cc(C)c3)[nH]c2c1` the value was -1.87% (inactive). For `Cn1ncc2c(NNC(=O)Cc3cccc4ccccc34)ncnc21` the value was 0.28% (inactive); for `COc1cccc(N2CCN(C(=O)Nc3ccc4c(c3)NC(=O)CO4)CC2)c1`, -2.77% (inactive).

`CCOC(=O)Cc1csc(NC(=O)C(C)(C)C)n1`: the activation was 6.79% (active).

With `CC1(C)CC(=O)C=C(NCCN2CCNCC2)C1`, the activation was 33.1% (active). Next, `COc1ccc(Cl)cc1C(=O)NCc1cn(C)nc1C`: -0.07% (inactive); `c1ccc2c(c1)CSc1sccc1C2=C1CCNCC1`: -2.25% (inactive). Next, `CCOc1ccc(Br)cc1S(=O)(=O)Nc1ccc(C(=O)OC(C)C(=O)N(C)c2ccccc2)cc1` (configuration not stated): -0.52% (inactive); `COc1ccc(NC(=O)CN2C(=O)C(c3ccccc3)=NC23CCCCCC3)cc1OC`: -2.09% (inactive); `COc1ccc(C(=O)Nc2ncc3c(n2)-c2ccccc2CC3)cc1`: -1.58% (inactive). For `CCc1nnc(NC(=O)C2CC(=O)N(c3ccc4c(c3)OCCO4)C2)s1` (configuration not stated) the value was 0.1% (inactive); for `COc1ccc(C(=O)OCC(=O)NC(=O)CCSc2ccccc2)cc1`, -1.93% (inactive); for `CC(Sc1cccc[n+]1[O-])C(=O)Nc1cccc(S(=O)(=O)N2CCOCC2)c1` (configuration not stated), -0.5% (inactive). As for `COc1cc(/C=N/n2c(C)n[nH]c2=S)ccc1OCc1ccccc1`, the activation is 1.11% (inactive). Next, `CCNS(=O)(=O)c1ccc(NC(=O)c2cncc(Br)c2)cc1`: -1.39% (inactive); `CSc1nc(C)cc(SC(C(C)=O)C(=O)Nc2ccccc2)n1` (configuration not stated): -0.36% (inactive). As for `O=C(O)CCC(=O)N(Cc1cccs1)Cc1cccs1`, the activation is 0.14% (inactive). For `COc1cc(NC(=O)c2cc([N+](=O)[O-])ccc2Br)ccc1NC(=O)c1ccco1` the value was -2.01% (inactive); for `CC(=O)Nc1ccc(/C(C)=N/NC(=O)CN(c2ccccc2Br)S(C)(=O)=O)cc1`, -0.42% (inactive).

Take `C=CCn1c(N)c(C(=O)OCC(C)C)c2nc3ccccc3nc21`: the activation is -3.82% (inactive).

These data come from PubChem BioAssay AID803 (The Scripps Research Institute Molecular Screening Center, 2007).
